Out of some 360,000 compounds screened, about 3,000 (0.83%) were called active. Cut-off read from the data, not from the text of the source: active = inhibition above about 50%; inactive = the rest. What follows is part of a selection rich in actives, with near analogues and random picks from the rest.
target: DNA (cytosine-5)-methyltransferase 1 (Homo sapiens) (UniProt P26358); assay: inhibition of DNA methyltransferase DNMT1 – biochemical, molecular beacon, fluorescence, HinP1I cleavage, uHTS, primary screen (AID 588458); conditions: at 10 µM, hits give high values
Sequence (P26358 504-1616 limits assumed): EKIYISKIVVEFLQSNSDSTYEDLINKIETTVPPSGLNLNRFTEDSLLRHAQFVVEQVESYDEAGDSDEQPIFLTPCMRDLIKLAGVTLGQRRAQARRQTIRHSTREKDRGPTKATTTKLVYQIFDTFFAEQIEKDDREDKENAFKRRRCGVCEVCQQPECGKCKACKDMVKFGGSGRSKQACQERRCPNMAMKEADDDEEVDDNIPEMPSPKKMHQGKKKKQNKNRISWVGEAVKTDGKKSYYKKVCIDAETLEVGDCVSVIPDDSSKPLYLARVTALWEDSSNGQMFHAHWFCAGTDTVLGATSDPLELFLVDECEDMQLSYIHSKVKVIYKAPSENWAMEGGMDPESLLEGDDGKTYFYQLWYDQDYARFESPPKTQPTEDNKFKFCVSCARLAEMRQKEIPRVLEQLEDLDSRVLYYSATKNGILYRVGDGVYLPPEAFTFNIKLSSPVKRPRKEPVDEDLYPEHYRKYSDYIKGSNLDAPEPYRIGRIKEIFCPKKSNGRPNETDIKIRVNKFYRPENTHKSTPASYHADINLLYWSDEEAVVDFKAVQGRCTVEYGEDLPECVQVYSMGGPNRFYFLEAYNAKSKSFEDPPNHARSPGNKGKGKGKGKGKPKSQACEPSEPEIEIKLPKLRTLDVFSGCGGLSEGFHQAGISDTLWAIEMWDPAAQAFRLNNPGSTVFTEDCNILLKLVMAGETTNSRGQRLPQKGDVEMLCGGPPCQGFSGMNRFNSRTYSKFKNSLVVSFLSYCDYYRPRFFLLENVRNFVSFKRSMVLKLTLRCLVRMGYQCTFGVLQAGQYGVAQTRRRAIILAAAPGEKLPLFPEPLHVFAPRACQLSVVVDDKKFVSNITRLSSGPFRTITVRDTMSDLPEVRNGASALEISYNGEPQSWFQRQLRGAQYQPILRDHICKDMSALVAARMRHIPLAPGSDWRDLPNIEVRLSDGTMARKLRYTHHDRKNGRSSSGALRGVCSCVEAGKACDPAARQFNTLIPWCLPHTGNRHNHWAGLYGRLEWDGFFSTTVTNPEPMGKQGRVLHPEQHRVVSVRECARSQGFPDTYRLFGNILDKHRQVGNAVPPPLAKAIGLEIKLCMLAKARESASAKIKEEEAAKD

Inhibition (reported as % activation of signal), active:
CCN1CCN(Cc2nc3c(c(=O)n(C)c(=O)n3C)n2CC(=O)c2ccccc2)CC1 75.4%
COc1ccc(NC(=O)CN(C)C(=O)c2cc(C3CC3)nn2-c2ccccc2)cc1 61.4%
C=CC[C@@H](CC(=O)N[C@H](CO)Cc1ccccc1)C(=O)N[C@@H](COC(=O)[C@@H](CC=C)Cc1ccc(F)cc1)Cc1c[nH]c2ccccc12 63.8%
Cc1nn(C)cc1N1C(=O)c2cccc3c(N)ccc(c23)C1=O 65%
O=C(Oc1ccc(-c2nc(-c3ccccn3)no2)cc1)c1ccccc1 52.9%
O=C(O)C(c1ccccc1)N1C(=O)/C(=C\c2ccc(-c3cccc(Cl)c3)o2)SC1=S (stereo unspecified) 79.8%
CC(=O)c1ccc(Nc2nc(C(N)c3ccccc3)cs2)cc1 (stereo unspecified) 80.3%
CC1(C)Cc2nc3sc4c(SCC(=O)NC(c5ccccc5)c5ccccc5)ncnc4c3cc2CO1 50%
O=C(COc1ccc([N+](=O)[O-])cc1)Nc1ccc(N2CCCC2)cc1 92.5%
CCC/C=C(\CCC)C(NC(=O)Cc1ccccc1)c1ccc(C(=O)OC)cc1 (stereo unspecified) 64.2%
CCN(C(=O)CSc1nc(N)cc(=O)[nH]1)C1CCS(=O)(=O)C1 (stereo unspecified) 84.1%
CC(=O)c1ccc(NC(=O)c2ccc3c(Cl)c4c(nc3c2)CCCC4)cc1 76.2%
CCOC(=O)c1c(C)[nH]c2c1-c1ccccc1C(=O)C2=O 93.5%
CC(=O)Nc1ccc(SCC(=O)NC(=O)c2ccc(Cl)cc2)cc1 69.8%
CC(Oc1ccccc1)C(=O)Nc1oc(-c2ccco2)c(-c2ccco2)c1C#N (stereo unspecified) 63.1%
Cc1ccc(CNC(=O)CSc2nnc3c(n2)[nH]c2ccc(F)cc23)cc1 57.3%
COc1ccc2[nH]c(=O)c(-c3noc(-c4ccc(F)cc4)n3)cc2c1 95.2%
COc1ccc(Cc2nnc(NC(=O)Cc3cccs3)s2)cc1 113%

Inhibition (reported as % activation of signal), inactive:
O=c1cc(CN2CCCCCCC2)c2c(ccc3ccccc32)o1 -0.34%
O=C(Nc1ccc(C(=O)NCc2ccccc2Cl)cc1)C1=CSCCO1 -10.3%
CC(C)C(=O)Nc1ccc2c(c1)oc1ccccc12 -5.97%
CCOc1ccccc1C1NC(=O)NC(C)=C1C(=O)OCc1ccco1 (stereo unspecified) -2.52%
Nc1cccc(-c2cncc(N3CCN(Cc4ccccn4)CC3)n2)c1 -1.68%
c1ccc(Cc2c(-c3ccco3)nc3c4ccccc4ccn23)cc1 -16.2%
CCOC(=O)c1cccc(NC(=O)c2ccc(F)cc2F)c1 2.92%
CCN(CC)S(=O)(=O)c1ccc(NC(=O)c2cccnc2Cl)c(NC(=O)c2cccnc2Cl)c1 -0.07%
CC(C)Oc1ccc(S(=O)(=O)N2CCOCC2)cc1NC(=O)C1CCCC1 4.21%
CCN(CC)P(=O)(C(NC(=O)OC)C(F)(F)C(F)(F)C(F)(F)C(F)F)N(CC)CC (stereo unspecified) 0.14%
N#Cc1c(NC(=O)CCCN2C(=O)c3ccccc3C2=O)oc(-c2ccccc2)c1-c1ccccc1 -7.82%
Cc1cnc(CN(C)C(=O)C2CCC(=O)N(CCc3cccc(F)c3)C2)[nH]1 (stereo unspecified) 1.88%
OCC(O)C1OCOC(C(O)CO)C1O (stereo unspecified) -1.63%
CCOC(=O)C1(Cc2ccc(Cl)cc2)CCN(C(=O)C2=NNC(=O)CC2)CC1 -1.13%
C[C@H]1CN([C@@H](C)CO)C(=O)CCCn2cc(nn2)CO[C@@H]1CN(C)S(=O)(=O)c1ccccc1C#N 8.79%
O=C(CCC1CCCN(C(=O)c2ccc(F)c(F)c2)C1)N1CCN(c2ccccn2)CC1 (stereo unspecified) 3.2%
OC[C@H]1O[C@@H](c2nc(-c3nc(-c4ccc(F)cc4)no3)cs2)[C@H](O)[C@@H](O)[C@H]1O 0.63%
Cn1c(Nc2ccc(F)cc2)nc2cc(-c3ccsc3)sc2c1=O 1.88%
CC(CO)N1CCS(=O)(=O)CC1 (stereo unspecified) 4.55%
CCOc1cccc(/C=N/N2C(=O)CSC2=S)c1O -12.4%
COc1ccc(CCNC(=O)C(=O)NCC2OCCN2S(=O)(=O)c2ccc(OC)c(C)c2)cc1 (stereo unspecified) -5.69%
CCc1nnc(NC(=O)c2cc(S(=O)(=O)N3CCN(CC)CC3)ccc2Cl)s1 1.36%
CCc1cc(CNC(=O)CC2C(=O)NCCN2Cc2ccccc2C(F)(F)F)on1 (stereo unspecified) -2.03%
Cc1ccc2nc(-c3ccco3)c(Cc3cccc(Cl)c3)n2c1 -0.88%
COc1cc2c(cc1OC)C(Cc1cc(OC)c(OC)cc1[N+](=O)[O-])=NCC2 -13.1%
O=C(c1cccnc1)N(c1cc2sc(=O)oc2c2ccccc12)S(=O)(=O)c1ccccc1 -12.2%
COc1ccc(S(=O)(=O)N2CCOC2CNC(=O)C(=O)NCc2ccncc2)cc1OC (stereo unspecified) -1.09%
COc1ccc(C(=O)OCC(=O)NCCCc2ccccc2)cc1OC 0.32%
O=C(c1ccc(F)cc1)c1cn(Cc2ccc(F)cc2)c2cc3c(cc2c1=O)OCCO3 -8.26%
COc1cccc(NC(=O)c2ccc3c(SCC(=O)O)c4c(nc3c2)CCCC4)c1 9.48%
CCCC/C=C/c1cccc2nncn12 5.75%
O=C(CN1CCN(c2ncccn2)CC1)Nc1ccccc1C(F)(F)F 1.55%
Cc1ccc(C(=O)NNc2ncnc3ccccc23)cc1 2.1%
CC(C)(C)n1nnc(CCc2nnn(C(C)(C)C)n2)n1 0.1%
CC(C)CCSc1ncnc2c1oc1nc3c(cc12)COC(C)(C)C3 0.16%
O=C(NCCCN1CCOCC1)c1ccccc1NS(=O)(=O)c1ccc(F)cc1 0.01%
COC(=O)c1ccc(COc2ccc(/C=C/C(=O)c3ccc(OC)c(CSCC(=O)O)c3)cc2OC)cc1 11.9%
CC1=C(C(=O)N2CCOCC2)CC(CC(=O)NCc2cccs2)C(=O)N1CCCN1CCCC1=O (stereo unspecified) 6.83%
CCOc1cc(NC(=S)NCc2ccco2)c(OCC)cc1NC(=O)c1ccco1 -8.9%
CCCNC(=O)c1cnc(-c2ccccc2)nc1-c1ccccc1 0.2%
Cc1cc(=O)oc2cc(OCC(=O)Nc3nnc(C4CC4)s3)ccc12 -3.06%
COc1cccc(/C=C2\SC(=N)N(c3ccc(F)cc3)C2=O)c1 29.4%
CC1(C(=O)NCc2ccc(F)c(F)c2)Cc2c(-c3ccc4c(c3)OCO4)ccnc2O1 (stereo unspecified) -0.89%
CCC(=O)Nc1ccc(C(=O)NNC(=O)c2ccc(Cl)cc2)cc1 -1.31%
CCC(C)OC(=O)C(C)Oc1ccc(-c2ccccc2)cc1 (stereo unspecified) -3.17%
O=C(NCc1ccco1)c1cnn2c(C(F)(F)F)cc(-c3ccco3)nc12 -0.51%
N#Cc1c(C(F)(F)F)cc(-c2cccs2)nc1N1CCCCC1 -1.64%
COc1ccc(S(=O)(=O)N2CCC(C(=O)OCC(=O)c3ccccc3)CC2)cc1[N+](=O)[O-] 6.89%
Cc1cccc(C)c1NC(=O)C1(C)c2cccc[n+]2CC(=O)N1Cc1cccs1 (stereo unspecified) -3.99%
CN(CCOc1ccccc1)C(=O)c1cc(COc2c(F)cccc2F)on1 1.59%
CN(C)/C=C(/C(=O)c1ccccc1)S(=O)(=O)c1ccc(Cl)cc1 -1.72%
COc1cccc(CC2(CO)CCCN(Cc3ccc(OC(F)F)cc3)C2)c1 (stereo unspecified) 1.47%
CN1CCN(C(=O)c2ccccc2NC(=O)COc2ccccc2Cl)CC1 0.74%
CN(C)CC(C)(C)CNC(=O)c1cc(Br)cc(Br)c1O -5.18%
ON=C1/C(=N\O)CC2(C/C1=N/O)OCCO2 12.4%
O=C(NCCc1ccc(F)cc1)c1ccc(S(=O)(=O)N2CCCCC2)cc1 -2.12%
Cc1ccc(C(C(=O)NCC2CCCO2)N(C(=O)c2snc(C(N)=O)c2N)c2ccc(C(C)C)cc2)o1 (stereo unspecified) 0.65%
O=C(CCC(=O)N1CCCC1)Nc1ccc([N+](=O)[O-])cc1 0.7%
C=C(Br)CN1CCN(CC(=C)Br)CC1 1.67%
COc1cc(NC(=O)CCNC(=O)Cn2ccc3ccccc3c2=O)cc(OC)c1OC -1.53%
Cc1ccc2c(CC(=O)NCc3cccs3)coc2c1 7.02%
Cc1ccn2c(=O)nc(SCC(=O)NCc3ccc(F)cc3)nc2c1 -6.32%
CCOC(=O)c1c(NC(=O)Cn2nc(C(F)(F)F)cc2C)sc2c1CCC2 -22.3%
COc1ccc(C(CC(=O)Nc2ccc(C)cc2)NC(=O)C(F)(F)F)cc1 (stereo unspecified) 1.22%
CSc1nc(-c2ccco2)nn1C(=O)c1ccccc1Cl 4.2%
Cc1cc(O)c(Sc2ccccc2)c(=O)o1 4.53%
Cc1cc(C)c(-c2csc(NC(=O)CCCc3nc4ccccc4c(=O)[nH]3)n2)c(C)c1 -5%
CC(Oc1ccc(Cl)cc1Cl)C(=O)/C=C/N(C)C (stereo unspecified) 1.08%
CCC(C)(C)NC(=O)CN(C(=O)CCC(=O)Nc1cc(C)ccn1)c1ccc2c(c1)OCCO2 -0.26%
CCOc1ccc2[nH]c(=S)sc2c1 0.55%
Cc1ccccc1CSCC(=O)NC(=O)NC(C)(C)C -1.56%
C=CCn1c(=NC(=O)c2cccs2)sc2cc(NC(C)=O)ccc21 27%
COc1ccc2sc(-c3ccc(S(C)(=O)=O)cc3)c(C#Cc3cncn3C)c2c1 -10.4%

Source: PubChem BioAssay AID588458 (Sanford-Burnham Center for Chemical Genomics, 2011)
